# An excerpt weighted towards active compounds, which were near 13% of everything screened.
# USP10 block: inhibitors of human USP10 deubiquitinase; purified USP10, Ub-rhodamine fluorescence, 60 min; inhibition, % at 20 µM; 47,000 compounds, 1.1% hits
# Target sequence (Q14694 whole entry, looked up): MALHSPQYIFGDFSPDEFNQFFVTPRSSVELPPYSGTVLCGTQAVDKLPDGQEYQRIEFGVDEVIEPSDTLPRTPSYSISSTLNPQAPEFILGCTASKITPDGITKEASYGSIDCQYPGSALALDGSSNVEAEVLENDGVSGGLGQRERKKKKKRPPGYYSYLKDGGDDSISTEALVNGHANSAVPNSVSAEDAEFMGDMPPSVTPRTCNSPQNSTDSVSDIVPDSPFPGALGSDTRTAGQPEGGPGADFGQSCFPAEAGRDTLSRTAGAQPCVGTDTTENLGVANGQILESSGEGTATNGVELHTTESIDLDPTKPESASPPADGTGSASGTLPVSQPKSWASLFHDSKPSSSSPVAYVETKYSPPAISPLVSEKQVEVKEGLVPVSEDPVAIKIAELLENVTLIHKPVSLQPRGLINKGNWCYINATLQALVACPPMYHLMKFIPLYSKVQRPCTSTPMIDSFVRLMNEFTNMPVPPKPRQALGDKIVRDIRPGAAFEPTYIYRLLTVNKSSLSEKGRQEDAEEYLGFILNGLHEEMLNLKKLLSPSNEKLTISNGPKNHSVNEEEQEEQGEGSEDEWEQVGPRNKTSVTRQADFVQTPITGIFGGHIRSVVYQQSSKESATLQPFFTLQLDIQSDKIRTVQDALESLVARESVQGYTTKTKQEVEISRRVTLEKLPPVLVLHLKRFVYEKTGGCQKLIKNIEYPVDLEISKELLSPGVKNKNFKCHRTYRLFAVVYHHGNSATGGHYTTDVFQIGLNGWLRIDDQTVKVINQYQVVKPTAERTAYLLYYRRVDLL
# USP17 block: human USP17-like deubiquitinase inhibition | A8MUK1 | purified USP17, Ub-rhodamine cleavage fluorescence, 3 h | inhibition, % at 50 µM | 47,000 compounds, 6.5% hits | AID 1645855
# USP28 block: blocks human USP28 ubiquitin-rhodamine cleavage | Q96RU2 | inhibition, % at 25 µM | 47,000 compounds, 3% hits | purified USP28, Ub-rhodamine cleavage fluorescence, 30 min
# USP30 block: human USP30 deubiquitinase inhibition | purified USP30, Ub-rhodamine cleavage fluorescence | 47,000 compounds, 5.3% hits | inhibition, % at 25 µM | AID 1645860
# USP8 block: human USP8 deubiquitinase inhibition; purified USP8, Ub-rhodamine cleavage fluorescence, 30 min; inhibition, % at 20 µM; 47,000 compounds, 4.2% hits
# * hit, by the source's call; / = no result shown. Rule as the data show it: active = inhibition above about 30%; inactive = the rest.
SMILES,USP10 block,USP17 block,USP28 block,USP30 block,USP8 block
COc1ccc(C(=O)c2c[nH]c(C(N)=O)c2)cc1,1,3,3,20,-1
O=C(CSc1cc(N2CCCCC2)ncn1)Nc1ccc2c(c1)OCCO2,-3,-9,49*,-12,-15
CC1(C)Oc2ccccc2[C@H]2OCC3(CCN(C(=O)CCN4CCOCC4)CC3)C[C@@H]21,-5,-3,-1,2,-4
COc1ccc(S(=O)(=O)NCCn2c(C)cc3ccccc32)cc1,-12,1,-29,-178,-105
COc1ccc(C(=O)NCc2noc(C3CCCC3)n2)cc1OC,0,-4,/,/,1
COc1ccc(-c2nn(-c3ccccc3)c3[nH]c(=O)c(CNCc4cccs4)cc23)cc1OC,-10,-47,-18,-71,78*
O=C(COc1ccccc1)N(Cc1ccccc1O)c1ccccc1Cl,15,29,25,33*,14
COc1ccccc1Nc1ncc(C(=O)Nc2ccc3c(c2)OCO3)c2ccccc12,2,24,12,22,24
O=C(NCc1noc(-c2ccccc2)n1)c1ccc(-c2noc(C3CC3)n2)cc1,3,32*,28,13,8
Cc1cccc(OCC(=O)NCc2cc(-c3ccccc3F)on2)c1,7,42*,18,42*,9
CC(C)C[C@@H]1NC(=O)[C@H](CCCN)NC(=O)[C@H](C(C)C)NC(=O)[C@H](Cc2ccc(O)cc2)NC(=O)[C@H](CCC(N)=O)NC(=O)[C@H](CC(N)=O)NC(=O)[C@@H](Cc2ccccc2)NC(=O)[C@H](Cc2ccccc2)NC(=O)[C@@H]2CCCN2C(=O)[C@@H](Cc2ccccc2)NC1=O,-9,2,39*,-127,-314
COc1ccc2c(CNCc3ccc4c(c3)OCO4)c(C(=O)O)n(C)c2c1,-4,6,3,8,12
COC(=O)c1sccc1NC(=O)COc1ccsc1C(=O)OC,1,51*,7,22,5
CCc1ccccc1NC(=O)Cn1c(=O)n(CCC(=O)NCC2CCCO2)c(=O)c2cc(OC)c(OC)cc21 (stereo unspecified),-3,30*,7,16,-1
CC(Oc1ccc(Cl)cc1)C(=O)Nc1ccc2c(c1)CCC2 (stereo unspecified),9,25,18,32*,17
COCCCn1c(C)c(C)c(S(=O)(=O)c2ccccc2)c1NC(=O)c1ccccc1F,2,-2,9,22,6
COCCn1cnc2c1c(=O)n(CC(=O)NCCc1ccc(Cl)cc1)c(=O)n2Cc1ccccc1,-7,8,4,-6,3
COCCCNC(=O)c1ccc(N2CCOc3ccccc32)s1,0,-5,-13,-18,-10
N#Cc1cc2c(nc1SCC(=O)NCc1ccccc1)CCCC2,3,59*,13,20,-2
O=C(NC(Cc1ccccc1)c1nc2ccccc2[nH]1)C1CCC1 (stereo unspecified),-1,17,12,11,63*
Cc1ccccc1CSCC(=O)Nc1ccc2[nH]c(=O)[nH]c2c1,10,45*,32*,42*,0
CCC(CO)NC(=O)c1cc(-c2cnc(N3CCOCC3)nc2)cn1C (stereo unspecified),0,0,6,11,-3
COc1ccc(C)cc1NC(=O)c1sc(Nc2ccc(F)cc2)nc1C,-4,-17,-11,-57,1
COc1ccccc1-c1nc(-c2cn(Cc3ccc(C)cc3)nn2)no1,13,8,21,30*,6
CC(=O)c1cccc(S(=O)(=O)Nc2ccc3cn[nH]c3c2)c1,0,-31,8,-22,-185
SMILES,USP10 block,USP17 block,USP28 block,USP30 block,USP8 block
O=C(Nc1ccc(S(=O)(=O)c2cccc(C(F)(F)F)c2)cc1)c1ccc(F)cc1,13,-3,14,41*,-1
Cc1ccccc1C1c2[nH]c3ccccc3c2C[C@H]2C(=O)N(CCN3CCOCC3)CC(=O)N12 (stereo partly specified),-4,-37,-33,-112,-13
COc1cc(NC(=O)Cc2ccc3c(c2)OCCO3)c(OC)cc1Cl,21,28,22,45*,49*
O=C(COc1cccc(N2CCCC2=O)c1)Nc1ccc2c(c1)OCCO2,0,-3,36*,-14,-1
CC1=C(c2ccc(Cl)cc2)S(=O)(=O)NC1=NCC(=O)Nc1ccc(F)cc1,3,64*,7,44*,23
O=C(COc1ccc2c(c1)OCO2)Nc1ccc2c(c1)OCCO2,-1,-21,36*,-22,-2
COc1cc(NC(=O)CSc2cc(=O)n(C)c3cc(Cl)ccc23)cc(OC)c1OC,-9,-15,-3,-2,-23
Cc1ccc(S(=O)(=O)Nc2cccc(Cl)c2)cc1NC(=O)CCc1ccccc1,15,22,10,15,17
COc1ccc(CNC(=O)c2ccc(CNS(=O)(=O)c3ccc(NC(C)=O)cc3)cc2)cc1,5,41*,13,37*,19
Cc1cc(N2CCN(S(=O)(=O)c3ccc(Br)cc3)CC2)nc2c(C)cccc12,1,-2,0,-7,2
O=C1CC(C(=O)Nc2ccccc2F)N=C(N2CCN(c3ccccc3)CC2)N1 (stereo unspecified),-1,1,-3,10,7
Fc1ccc(Cc2nnc(-c3cnc4onc(C5CCCC5)c4c3)o2)cc1,7,8,19,20,29
COc1ccc(NC(=O)Cn2cc(C(=O)c3ccccc3)c(=O)c3cc4c(cc32)OCCO4)cc1OC,0,23,-10,-20,0
COc1ccc(OC)c(-n2c(SCC(=O)N3CCc4ccccc43)nnc2-c2cccc(S(=O)(=O)N(C)C)c2)c1,7,48*,43*,49*,11
CC1CCC(NC(=O)c2ccccc2N2C(=O)N3CCc4c([nH]c5ccccc45)[C@@]3(C)C2=O)CC1 (stereo partly specified),-1,5,-2,-9,-3
Cc1ccc(NC(=O)c2cccc(-c3nc(-c4ccccc4)no3)c2)nc1,0,35*,19,26,4
N#Cc1ccc(-c2ccc(OCC(=O)Nc3ccc4c(c3)OCO4)cc2)cc1,7,56*,4,29,43*
COc1ccc(CCNC(=O)c2ccccc2N2C(=O)N3CCc4c([nH]c5ccc(OC)cc45)[C@@]3(C)C2=O)cc1,2,43*,-2,41*,4
O=C(COc1ccc(Cl)cc1)NCc1nnc(SCC(=O)NCc2ccc3c(c2)OCO3)o1,1,70*,0,26,30
CC(C)CCN1C(=O)C2C(C(=O)Nc3ccc(Oc4ccccc4)cc3)C3C=CC2(O3)C1C(=O)NC1CCCCC1 (stereo unspecified),10,/,18,63*,31*
O=C(c1cnn2cccnc12)N1CCn2c(nnc2C2CC2)C1,3,18,16,27,26
Cc1cnn(CC2CCCCN2C(=O)CCc2c(C)nn(C)c2C)c1 (stereo unspecified),1,2,6,2,14
O=c1c2[nH]c3ccc(Cl)cc3c2ncn1CCC1=CCCCC1,-2,7,-1,-7,14
N#Cc1ccc(NC(=O)Nc2ccc(OCc3ccccc3)cc2)cc1,7,34*,10,17,22
NS(=O)(=O)c1ccc(NC(=O)c2sccc2Oc2ccc(F)cc2[N+](=O)[O-])cc1,5,55*,32*,61*,-4
COc1cc2c(cc1CN1CCCC[C@@H]3[C@H]1CCN3C(C)=O)CCC2,-3,-13,-10,-20,-6

# High-throughput results deposited in PubChem BioAssay by Buhrlage Lab, Dana-Farber Cancer Institute and Novartis Institutes for BioMedical Research (Cambridge, Mass).
